Pf growth 48h: P. falciparum growth inhibition at 48 hours (one generation) | P. falciparum luciferase growth in erythrocytes, 48 h | Potency, µM (doses to about 28.7 µM), inactives show at the top dose activity change, negative = inhibition, hits mostly inhibitors | 310,000 compounds, 5.9% hits | AID 504832; also: potency is read from the fitted curve at half-maximal effect; % is scaled to controls: 0 for no effect and ±100 for the full control effect
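Here the parasites carry a stable luciferase gene and grow inside erythrocytes in Albumax-based RPMI medium with compound for one erythrocytic cycle. Activity is scored as loss of luminescent signal.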
Sm TGR inh: inhibitors of Schistosoma mansoni thioredoxin glutathione reductase; Q962Y6; purified TGR, DTNB reduction, TNB absorbance 405 nm; Potency, µM (series often up to 114 µM), without a hit: top-dose activity change, negative = inhibition, most hits filed as inhibitors; 360,000 compounds, 3% hits; AID 485364; also: potency is read from the fitted curve at half-maximal effect; % is scaled to controls: 0 for no effect and ±100 for the full control effect; nearly all actives have a fitted effect of over 60% in size
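TGR 20 nM + NADPH 100 uM (dispensed conc.), cpd preinc 15 min RT; start with NADPH (500 uM addition) then DTNB (15 mM addition). Kinetic TNB absorbance, 405 nm filter. Four-parameter Hill fit across titration.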
HCV inhibitor: inhibitors of hepatitis C virus infection; Potency, µM (top dose mostly 41.8 µM), for inactives: at the top dose activity change, negative = inhibition, actives largely listed as inhibitors; 340,000 compounds, 3.4% hits; Huh7.5.1 HCVcc-Cre infection, luciferase reporter, 44 h; also: potency is read from the fitted curve at half-maximal effect; % is scaled to controls: 0 for no effect and ±100 for the full control effect
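Infectious HCV cell culture screen: compound-treated cells (1,000/well, pre-plated 4 h) are infected with HCVcc-Cre at roughly 0.5 moi and grown 44 h. Infection is quantified by luciferase signal after 15 min substrate incubation at room temperature.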
Pf growth 96h: inhibits malaria parasite growth, 96 h; AID 504834; 320,000 compounds, 6.9% hits; P. falciparum luciferase reporter growth, 96 h; Potency, µM (series often up to 28.7 µM), without a hit: top-dose activity change, negative = inhibition, usual class: inhibitors; also: potency is read from the fitted curve at half-maximal effect; % is scaled to controls: 0 for no effect and ±100 for the full control effect
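Luminescence readout: decreased luciferase signal marks inhibited growth of reporter-expressing P. falciparum in infected red cells (2% hematocrit, 0.05% parasitemia final), exposed to compound two generations (96 h, 37 C, 5% CO2).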
SARS PLP yeast: blocks SARS-CoV papain-like protease in a yeast assay. S. cerevisiae expressing SARS-CoV PLpro, growth rescue. Potency, µM (titrated, usually from 32.9 µM), inactives show at the top dose activity, positive = growth rescue, actives largely listed as activators. 330,000 compounds, 0.19% hits. AID 485353; calls by dose curve; also: potency is read from the fitted curve at half-maximal effect; 0% is about no effect; nearly all actives have a fitted effect of over 55% in size
HCMV inh: human cytomegalovirus inhibition. activity change, negative = inhibition, % at 57.5 µM. 410,000 compounds, 4.5% hits. AID 1259415. HFF cells, HCMV-luciferase reporter, 72 h; active compounds read low; in the data active = activity change below about -60%; inconclusive = no clear call, values can overlap the other calls; inactive = above about -39%; also: % is scaled to controls: 0 for no effect and ±100 for the full control effect
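Two-dose cell screen: HFF monolayers treated with compounds and infected with luciferase-expressing HCMV at 1 PFU/cell, 72 h at 37C, then lysed for luciferase measurement.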
The depositor's hits bear a star; i = inactive; ? = inconclusive; . = no result shown; [ ] = dose if it differs, or a comment. Hits are enriched below; roughly 15% of the tested compounds scored in any of these assays. Unless noted, calls follow the shape of the dose curve; as a rule, active = well fitted curve in the direction sought with a large enough effect; inconclusive = small, poorly fitted or top-dose-only effect, or another doubt; inactive = no such curve, though single readings can be large; an effect the other way counts as inactive or inconclusive.

SMILES | Pf growth 48h | Sm TGR inh | HCV inhibitor | Pf growth 96h | SARS PLP yeast | HCMV inh
Cc1ccccc1-c1cnc(C(O)c2ccc(C(C)(C)C)cc2)[nH]1 (stereo not given) | . | . | . | . | . | 1
CC(C)CCNc1nc(N)c([N+](=O)[O-])c(N2CCCCCC2)n1 | 3.7µM* | -2% | ? | 2.1µM* | -3% | -94*
COc1ccc(CCNc2nc(=S)[nH]c3cc(OC)c(OC)cc23)cc1OC | ? | 0% | ? | ? | 2% | ?
C=C[C@@]1(C)C[C@H](OC(=O)CSC(C)(C)CNC(=O)[C@@H](N)C(C)C)[C@@]2(C)C(C)CC[C@@]3(CCC(=O)[C@@H]32)[C@H](C)[C@H]1O (stereo not given in full) | 1.1µM* | . | . | -18% | . | .
Cc1onc(-c2c(F)cccc2Cl)c1C(=O)NC(=S)NCc1cccnc1 | -21% | 4% | -1% | -8% | 7% | ?
Cc1n[nH]c(=S)n1/N=C/c1cccc(OCc2ccccc2)c1 | 2.6µM* | . | -2% | 31% | 0% | 30
COc1cc2[nH]c(Cl)c([N+](=O)[O-])c2cc1OC | -1% | 2µM* | -4% | 3% | 9% | 3
COc1cccc(OCCN2CCN(c3ncnc4c3cnn4-c3ccccc3)CC2)c1 | 12µM* | 18% | 7.1µM* | 9.3µM* | 1% | 0
Cc1ccsc1C(=O)N1CCCC(C)(C(=O)O)C1 (stereo not given) | . | . | . | . | . | -3
COc1cccc(NC(=O)c2sc3nc(C)c(C(=O)Nc4ccc(C)cc4C)c(-c4ccccc4Cl)c3c2N)c1 | . | 2% | . | . | . | 50
Cc1cccc(C)c1OCC(O)CN1CCc2ccccc2C1 (stereo not given) | . | . | 13µM* | . | . | -3
Cc1ccccc1NC(=O)/C=C/c1ccc([N+](=O)[O-])s1 | 7.4µM* | ? | 10µM* | 12µM* | -20% | .
CCCCC(=O)Nc1c(C(=O)N2CCN(c3ccccc3F)CC2)oc2ccccc12 | . | -4% | . | . | . | -18
COc1cc(NC(=O)c2nnn(CC(=O)Nc3cc(C)ccc3C)c2N)cc(OC)c1 | . | -2% | . | . | . | -70*
O=c1c(O)c(-c2ccccc2)oc2ccccc12 | . | . | -29% | . | . | ?
CC1=C(C#N)C(c2cccnc2)C2=C(CC(c3ccc(Cl)cc3)CC2=O)N1 (stereo not given) | . | -11% | 8% | 6.6µM* | 12% | ?
Cc1oc2ccc(O)c(CN3CCN(C)CC3)c2c1C(=O)Nc1ccc(C(C)C)cc1 | . | 1% | . | . | . | 31
Cc1cccc(CNC(=O)c2cc(S(=O)(=O)N3CCOCC3)cn2C)c1 | 3% | -1% | 19% | 14% | 1% | -18
COc1cccc(C(=O)N2CCC3(CC2)OCCO3)c1 | 3% | 8% | 3% | ? | 0% | 17
COc1cc([C@@H]2CC=C(C(=O)O)[C@H](c3cccc(Cl)c3)N2S(=O)(=O)c2ccc(C)cc2)cc(OC)c1OC | ? | -25% | 13% | 13µM* | 2% | -6
CCc1ccc(NC(=O)c2ccc3[nH]c(C)c(C)c3c2)cc1 | . | -4% | . | . | . | 0
O=C(/C=C/c1ccco1)NCc1ccco1 | 19% | 4µM* | 18% | 55% | 1% | 48
COc1ccc(CCNc2nc3c(c(=O)n(C)c(=O)n3C)n2Cc2ccc(F)cc2)cc1OC | . | 3% | . | . | . | -90*
COc1ccc(-c2cc(C3CCNCC3)[nH]n2)cc1 | 2.6µM* | 45µM* | -11% | 2.3µM* | 12% | 8
Cn1c(NCCCN2CCOCC2)nc2c1c(=O)n(Cc1ccc(Cl)c(Cl)c1)c(=O)n2C | 13µM* | 15% | ? | . | 7% | 32
SMILES | Pf growth 48h | Sm TGR inh | HCV inhibitor | Pf growth 96h | SARS PLP yeast | HCMV inh
CC(C)Cc1cc(C(=O)Nc2ccccc2)c2ccccc2n1 | 11% | -1% | -30% | 104% | 0% | -30
Cc1ccc(-c2nnc(Nc3ccc(Br)cc3)c3ccccc23)cc1S(=O)(=O)NCC1CCCO1 (stereo not given) | . | -8% | . | . | . | -25
COc1ccc(C(C)NC(=O)c2ccccc2)cc1 (stereo not given) | 9% | -1% | 26% | . | 1% | -25
N#Cc1c(SCC(=O)Nc2nccs2)nc2c(c1-c1ccco1)CCCC2 | 20% | 45µM* | ? | 1% | -2% | ?
O=[N+]([O-])c1ccc(-c2cnc(SCc3ccccc3Cl)[nH]2)cc1 | 15% | -20% | ? | ? | -35% | 20
C[C@@]12C(=O)Nc3ccc(Cl)cc3C(=O)N1[C@H]1c3cc(Cl)ccc3OC[C@@H]1[C@@H]2c1ccccc1 | . | . | -11% | . | 5% | -22
CC1CCCN(S(=O)(=O)c2ccc(NC(=O)C3CC(=O)N(c4ccccc4)C3)cc2)C1 (stereo not given) | 0% | -9% | ? | 9.3µM* | 7% | ?
Cc1cccc(/C=N\N=C\c2cccc(C)c2)c1 | ? | 3% | 9% | 7.4µM* | 7% | 41
COc1cccc(NC(=O)CN(c2cccc(C(F)(F)F)c2)S(C)(=O)=O)c1 | ? | -10% | -4% | 18% | 14% | 11
CCOC(=O)N1CCN(Cc2nc3cc(NC(=O)c4ccc(F)cc4)ccc3n2C(C)C)CC1 | . | -3% | . | . | . | -85*
CN(C)CC/C=C1\c2ccccc2Sc2cc(F)c(Cl)cc21 | . | . | ? | . | . | -65*
O=C(Cn1c(=O)n(Cc2ccco2)c(=O)c2ccccc21)Nc1cccc(F)c1 | . | 2% | . | . | . | -4
COc1ccc(Cc2n[nH]c(=S)o2)cc1 | -8% | 35µM* | 15% | ? | 12% | -25
Cc1nn(-c2ccc(F)cc2)c(-n2cccc2)c1C(=O)NCCCN1CCN(c2cccc(Cl)c2)CC1 | . | -2% | . | . | . | -33
C=CCNc1nc(NCCN2CCOCC2)nc(N2CCOCC2)n1 | -3% | -7% | -3% | 22% | 2% | 34
COc1ccc(NC(=O)N2c3ccc(OC)cc3[C@@H](NC(C)=O)[C@H](C)[C@H]2c2ccccc2)cc1 | . | . | . | . | . | 18
Cc1cccc(NC(=O)c2cc(S(=O)(=O)N3CCOCC3)cn2C)c1C | 7% | -5% | 12% | 6.6µM* | -4% | 9
Cc1ccc(C(NC(=O)NC(C)c2ccccc2)C(Cl)(Cl)Cl)cc1F (stereo not given) | 4.1µM* | -4% | 10µM* | ? | -28% | -100*
CN(C)c1ccc(/C=c2\sc3nc(-c4ccccc4)nn3c2=O)cc1 | 0% | 0% | . | 4% | 6% | .
N#Cc1ccc(-c2c(-c3ccccc3)ncc3cc(F)ccc23)cc1 | ? | -20% | ? | ? | 2% | -7
Cn1c(CCNC(=O)c2ccco2)nc2cc(NC(=O)c3ccco3)ccc21 | 77% | ? | 19% | 46% | -2% | 93
